Assay results from paper PMC4336329 (PLoS ONE, 2015).
The whole screen tested about 310,000 compounds, of which about 14,000 (4.5%) showed an effect of 50% or more. Effects have a minus sign here. What follows is part of a selection rich in strong results, with near analogues and random picks from the rest.

Biological target: human ether-à-go-go-related gene (hERG) potassium channel (human, UniProt Q12809)
Assay: primary screen, population patch clamp on CHO cells stably expressing hERG; higher = less effect of the substance
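Further: peak tail current of the secondary pulse compared with the same well before compound.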

human ether-à-go-go-related gene (hERG) potassium channel, sequence (Q12809 whole entry, looked up): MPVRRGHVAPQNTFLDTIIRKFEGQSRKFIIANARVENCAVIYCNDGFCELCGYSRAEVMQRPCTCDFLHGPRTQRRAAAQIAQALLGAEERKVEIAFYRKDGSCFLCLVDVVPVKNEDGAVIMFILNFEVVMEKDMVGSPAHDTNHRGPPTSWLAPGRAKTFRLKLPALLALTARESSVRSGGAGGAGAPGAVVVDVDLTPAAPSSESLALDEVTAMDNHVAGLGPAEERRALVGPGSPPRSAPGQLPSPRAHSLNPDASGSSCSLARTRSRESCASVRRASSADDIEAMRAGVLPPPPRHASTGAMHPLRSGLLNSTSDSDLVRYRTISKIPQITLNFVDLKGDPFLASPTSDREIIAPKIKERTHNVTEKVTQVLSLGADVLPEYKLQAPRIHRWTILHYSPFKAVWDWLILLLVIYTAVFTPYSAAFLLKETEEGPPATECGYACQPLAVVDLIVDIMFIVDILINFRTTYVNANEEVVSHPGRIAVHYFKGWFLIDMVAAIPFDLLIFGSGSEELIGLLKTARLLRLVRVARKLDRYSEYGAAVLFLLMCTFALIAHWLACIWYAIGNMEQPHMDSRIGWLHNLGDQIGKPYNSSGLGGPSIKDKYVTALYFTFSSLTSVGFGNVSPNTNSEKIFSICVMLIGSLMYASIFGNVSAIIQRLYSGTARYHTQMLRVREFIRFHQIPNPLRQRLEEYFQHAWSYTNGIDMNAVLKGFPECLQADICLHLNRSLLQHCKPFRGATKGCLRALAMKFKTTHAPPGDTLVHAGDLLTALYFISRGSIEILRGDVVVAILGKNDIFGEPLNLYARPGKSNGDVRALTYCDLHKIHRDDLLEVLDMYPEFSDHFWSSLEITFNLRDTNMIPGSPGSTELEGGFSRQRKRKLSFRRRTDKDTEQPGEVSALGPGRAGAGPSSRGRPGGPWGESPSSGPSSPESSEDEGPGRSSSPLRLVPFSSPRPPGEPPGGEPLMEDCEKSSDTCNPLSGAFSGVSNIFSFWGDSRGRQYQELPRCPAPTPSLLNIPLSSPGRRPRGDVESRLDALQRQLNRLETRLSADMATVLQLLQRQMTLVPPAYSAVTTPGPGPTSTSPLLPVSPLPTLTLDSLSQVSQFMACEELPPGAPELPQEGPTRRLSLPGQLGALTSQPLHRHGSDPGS

Structure (SMILES)	hERG current change (%, negative = inhibition) at 10uM [%]
Cc1cc(C)nc(S/C=C/C(=O)c2ccccc2F)n1	5.02
COc1ccc(N/C(N)=N/c2nc(C)cc(C)n2)c(OC)c1	-26.4
CC1C(c2ccccc2)=NNc2nc3c(c(=O)n(C)c(=O)n3C)n21 (centres unmarked)	3.99
CCOc1ccc(C(=O)NCC(=O)OCC(=O)Nc2ccccc2OC)cc1	-18.1
CCN(CC)S(=O)(=O)c1ccc(N2CCN(CCOc3ccc(OC)cc3)CC2)nc1	-46.8
Cc1ccc(NC(=O)c2nnn(-c3ccc4c(c3)OCCO4)c2N)cc1	9.9
Cc1c(N=Cc2cccnc2)c(=O)n(-c2ccccc2)n1C	2.93
Cc1ccc(/C(N)=N/OC(=O)CSc2ccccc2)cc1	-5.49
COc1ccccc1NC(=O)COc1cc(Br)c(CNCCCN2CCOCC2)cc1OC	-54.6
CCCN(CCC)CCNC(=O)c1cc2c(-c3ccccc3F)nn(C)c2s1	-47.2
COc1ccccc1S(=O)(=O)Cc1ccc(C(=O)NCc2ccco2)o1	-33.5
CC(=O)N1Cc2cc(N)ccc2Oc2ccccc21	9.9
CC1=CC(C)(C)Nc2ccc(OC(=O)CCN3C(=O)c4ccccc4C3=O)cc21	0.14
O=C(Cn1cnnn1)NCCc1ccc(Cl)cc1Cl	-19.6
Cn1c(N)c(C(=O)CCl)c(=O)n(Cc2ccccc2)c1=O	2.2
Cc1ccc(Nc2nc(-c3c(C)nc4ncccn34)cs2)cc1	-10.4
NCC/C=C1/c2ccccc2CSc2ccccc21.O=C(O)/C=C\C(=O)O	-3.76
C=CCNC(=S)N/N=C(\C)c1cccnc1	0.787
CCOC(=O)C(C)/C(C)=N\Nc1ccc([N+](=O)[O-])cc1[N+](=O)[O-] (centres unmarked)	-53.2
CCCNc1c(NS(=O)(=O)c2ccc(C)cc2C)c(=O)oc2ccccc12	-52.2
O=C(NCCc1c[nH]c2ccccc12)/C(=C/c1cccnc1)NC(=O)c1cccs1	-19.1

Structure (SMILES)	hERG current change (%, negative = inhibition) at 10uM [%]
COc1ccc(S(=O)(=O)NCC(c2cccnc2)N2CCN(Cc3ccccc3)CC2)cc1 (centres unmarked)	-58.5
COc1ccc(NC(=O)CSc2c3c(nc4ccccc24)CCCC3)c(OC)c1	-47.5
Cc1ccc(C)c(NC(=S)N2CCN(Cc3ccccc3)CC2)c1	11.2
O=C(NC1CCCc2ccccc21)c1cncc(Br)c1 (centres unmarked)	8.69
CC(=O)Nc1cccc(C(=O)/C=C/c2ccc(F)cc2)c1	-31.1
COc1ccc(S(=O)(=O)N2CCC3(CC2)OCCN3S(=O)(=O)c2ccccc2)cc1OC	0.907
CC(=O)Nc1ccc(NC(=O)C(C)OC(=O)CCCc2c[nH]c3ccccc23)cc1 (centres unmarked)	7.68
O=C(O)CCC(=O)N1CCc2cc(S(=O)(=O)NC3CCCc4ccccc43)ccc21 (centres unmarked)	-5.02
COc1ccc(C(=O)N/C(=C\c2cn(C)c3ccccc23)C(=O)N2CCOCC2)cc1	-10.9
O=c1c2[nH]c3ccc(F)cc3c2ncn1CCN1CCOCC1	-41.1
C(#CCN1CCCC1)CC(c1ccccc1)c1ccccc1.Cl	-50.5
N#Cc1ccccc1NC(=O)COC(=O)C1CCN(C(=O)c2ccc(Cl)cc2)CC1	-62.5
Cc1ccc([N+](=O)[O-])cc1S(=O)(=O)N1CCCC1	7.21
Cc1ccc(C(=O)N/C(=C/c2ccc(-c3cccc([N+](=O)[O-])c3)o2)C(=O)NC(C)(C)C)cc1	-21.9
COc1ccccc1NC(=O)C1=C(C)Nc2nnnn2C1c1cc(Br)ccc1OC (centres unmarked)	-0.22
CCC(=O)N1CCc2cc(S(=O)(=O)CCC(=O)NCc3cccc(OC)c3)ccc21	13.8
COC(=O)c1ccc(NC(=O)C2CCN(C(=O)c3cc(OC)c(OC)c(OC)c3)CC2)cc1	6.73
CCOc1ccc(NC(=O)NCCN2CCN(c3cccc(C)c3C)CC2)cc1	-24.3
O=C(NCCCN1CCN(c2cccc(Cl)c2)CC1)c1nc(-c2ccncc2)no1	-63.2
O=C(c1cccs1)N1CCn2c1nc1ccccc12	-25.5
